Data from PubChem BioAssay AID1159580 (chemical genetic matrix, 2015).
Where “and” joins values, the source holds several entries; their conditions need not be identical. Identical values can stand only once. The whole screen tested about 5,500 compounds, of which about 2,000 (36%) were called active. Roughly 18% stayed inconclusive and do not appear here. Cut-off read from the data, not from the text of the source: active = normalized growth mostly below about 0.91 (no sharp cut-off); inconclusive = no clear call, values can overlap the other calls; inactive = mostly above about 0.92. Some of the results follow.

Experiment: chemical genetic growth profiling, strain panel (AID 1159580);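 note: tested at 20 µM; growth read once vehicle control cultures reached saturation at 30 °C; 1 = growth at the plate median or of vehicle wells; lower values mean less growth of the strain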
Conditions: S. cerevisiae deletion strains, growth OD

Measured: normalized growth

CN[C@@H]1[C@H](O)[C@H](NC)[C@H]2O[C@@]3(O)C(=O)C[C@@H](C)O[C@H]3O[C@@H]2[C@H]1O
inactive: locus YAL013W, strain DEP1, stronger effect = lower value 1.01 | locus YAL021C, strain ccr4, stronger effect = lower value 0.982 | locus YAL026C, strain drs2, stronger effect = lower value 1 | locus YAL030W, strain snc1, stronger effect = lower value 1 | locus YBL061C, strain skt5, stronger effect = lower value 1.01 | locus YBR009C, strain hhf1, stronger effect = lower value 0.976 | locus YBR021W, strain FUR4, stronger effect = lower value 0.997 | locus YBR023C, strain chs3, stronger effect = lower value 1 | locus YBR171W, strain sec66, stronger effect = lower value 1.01 | locus YBR229C, strain ROT2, stronger effect = lower value 1.01 | locus YBR231C, strain swc5, stronger effect = lower value 1.01 | locus YBR279W, strain paf1, stronger effect = lower value 0.988 | locus YCL011C, strain gbp2, stronger effect = lower value 0.991 | locus YCL016C, strain dcc1, stronger effect = lower value 0.984 | locus YCL029C, strain bik1, stronger effect = lower value 1.03 | locus YCL061C, strain MRC1, stronger effect = lower value 1.02 | locus YCL069W, strain vba3, stronger effect = lower value 1 | locus YCR088W, strain abp1, stronger effect = lower value 1 | locus YDL005C, strain med2, stronger effect = lower value 1 | locus YDL035C, strain GPR1, stronger effect = lower value 1.02 | locus YDL040C, strain nat1, stronger effect = lower value 1.01 | locus YDL074C, strain BRE1, stronger effect = lower value 1.02 | locus YDL101C, strain DUN1, stronger effect = lower value 1.02 | locus YDL134C, strain PPH21, stronger effect = lower value 1.01 | locus YDL185W, strain tfp1, stronger effect = lower value 1.02 | locus YDL192W, strain arf1, stronger effect = lower value 1.02 | locus YDR001C, strain nth1, stronger effect = lower value 0.997 | locus YDR069C, strain doa4, stronger effect = lower value 1.02 | locus YDR101C, strain arx1, stronger effect = lower value 1.02 | locus YDR137W, strain rgp1, stronger effect = lower value 0.989 | locus YDR150W, strain NUM1, stronger effect = lower value 1.01 | locus YDR159W, strain sac3, stronger effect = lower value 0.969 | locus YDR162C, strain NBP2, stronger effect = lower value 1.03 | locus YDR195W, strain ref2 0.99 | locus YDR297W, strain sur2, stronger effect = lower value 1 | locus YDR318W, strain mcm21, stronger effect = lower value 1.03 | locus YDR334W, strain swr1, stronger effect = lower value 1 | locus YDR335W, strain msn5, stronger effect = lower value 1 | locus YDR388W, stronger effect = lower value 1.02 | locus YDR392W, strain spt3, stronger effect = lower value 0.956 | locus YDR502C, strain sam2, stronger effect = lower value 1.02 | locus YEL003W, strain gim4, stronger effect = lower value 1 | locus YEL037C, strain rad23, stronger effect = lower value 0.998 | locus YEL061C, strain CIN8 (second series), stronger effect = lower value 0.991 | locus YEL061C, strain CIN8, stronger effect = lower value 1.01 | locus YER015W, strain faa2, stronger effect = lower value 1 | locus YER016W, strain bim1, stronger effect = lower value 0.974 | locus YER110C, stronger effect = lower value 1.03 | locus YER111C, strain swi4, stronger effect = lower value 1.01 | locus YER155C, strain BEM2 (second series), stronger effect = lower value 1.04 | locus YER155C, strain BEM2, stronger effect = lower value 1.01 | locus YER167W, strain BCK2, stronger effect = lower value 1.02 | locus YFR010W, strain ubp6, stronger effect = lower value 1.02 | locus YGL078C, strain dbp3, stronger effect = lower value 1.02 | locus YGL086W, strain mad1, stronger effect = lower value 1.02 | locus YGL167C, strain pmr1, stronger effect = lower value 1.02 | locus YGL173C, strain kem1, stronger effect = lower value 1.03 | locus YGL227W, strain vid30, stronger effect = lower value 1.01 | locus YGL240W, strain doc1, stronger effect = lower value 1.03 | locus YGL248W, strain PDE1, stronger effect = lower value 1.02 | locus YGL253W, strain hxk2, stronger effect = lower value 0.973 | locus YGR078C, strain PAC10, stronger effect = lower value 1.02 | locus YGR135W, strain pre9, stronger effect = lower value 1.02 | locus YGR229C, strain SMI1, stronger effect = lower value 1.02 | locus YGR252W, strain gcn5, stronger effect = lower value 1.01 | locus YHR013C, strain ard1, stronger effect = lower value 0.993 | locus YHR027C, strain rpn1, stronger effect = lower value 0.993 | locus YHR030C, strain SLT2, stronger effect = lower value 1.02 and 0.968 | locus YHR079C, strain IRE1 (second series), stronger effect = lower value 1.03 | locus YHR079C, strain IRE1, stronger effect = lower value 0.953 | locus YHR094C, strain hxt1, stronger effect = lower value 1.02 | locus YHR129C, strain ARP1, stronger effect = lower value 1.01 | locus YHR142W, strain chs7, stronger effect = lower value 0.995 | locus YHR200W, strain rpn10, stronger effect = lower value 1 | locus YIL066C, strain RNR3, stronger effect = lower value 1.01 | locus YIL073C, strain SPO22, stronger effect = lower value 1.04 | locus YIL125W, strain kgd1, stronger effect = lower value 1.01 | locus YIR030C, strain dcg1, stronger effect = lower value 1.02 | locus YJL092W, strain hpr5, stronger effect = lower value 1.01 | locus YJL095W, strain BCK1 (second series), stronger effect = lower value 1.01 | locus YJL095W, strain BCK1, stronger effect = lower value 1.02 and 0.984 | locus YJL115W, strain asf1, stronger effect = lower value 0.998 | locus YJL129C, strain trk1, stronger effect = lower value 1.01 | locus YJL134W, strain LCB3, stronger effect = lower value 1.01 | locus YJL154C, strain vps35, stronger effect = lower value 0.991 | locus YJL164C, strain tpk1, stronger effect = lower value 0.987 | locus YJL166W, strain qcr8, stronger effect = lower value 1.02 | locus YJL168C, strain set2, stronger effect = lower value 1.02 | locus YJL187C, strain SWE1 (second series), stronger effect = lower value 1.02 | locus YJR043C, strain POL32, stronger effect = lower value 1.01 | locus YJR066W, strain TOR1, stronger effect = lower value 0.977
